Screening results from PubChem.
Shown are actives, neighbours in structure and some others; about 6.7% of the full set was active somewhere.
C diff HTS = C. difficile growth inhibition | growth activity, negative = inhibition, % at 16 µg/mL (by protocol) | Clostridium difficile clinical isolate growth, OD600, 24 h; active compounds read low | AID 1259249 | 0.25% of 86,000 active;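 active means mean growth activity at or below -80% and every replicate also at or below -80%; inconclusive means mean at or below -80% but some replicate above -80%; inactive means mean growth activity above -80%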
Pf Dd2 growth = P. falciparum Dd2 growth inhibition | activity change, % at 10 µM | 2.3% of 94,000 active | SYBR Green, 72 h; active compounds read low; in the data active means activity change below about -80%; inconclusive means no clear call, values can overlap the other calls
T cruzi growth-1 = blocks T. cruzi growth in NIH3T3 culture | AID 624255 | T. cruzi beta-gal in NIH3T3, GalScreen luminescence, 90 h | inhibition, % at 8.34 µM | 5.9% of 77,000 active;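 active means mean inhibition above about 93%, with at least 55% of replicates each passing it, limit read from the data, passing the limit was not always enough; inconclusive means only one of those two conditions holds; inactive means neither condition holds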
T cruzi growth-2 = Trypanosoma cruzi proliferation inhibition; T. cruzi beta-gal in NIH3T3, GalScreen luminescence, 90 h; inhibition, % at 8.35 µM; AID 651739; shares compounds with T cruzi growth-1; 72% of 5,600 active;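 active means mean replicate inhibition above about 95% and at least 55% of replicates individually reaching it, limit read from the data; inconclusive means only one of the two criteria is met; inactive means neither criterion is met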
T cruzi growth-3 = blocks T. cruzi growth in NIH3T3 host cells; shares compounds with T cruzi growth-1; T. cruzi beta-gal in NIH3T3, GalScreen luminescence, 90 h; inhibition, % at 2.09 µM; 21% of 5,600 active; AID 651740;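 active means mean inhibition above about 95%, with at least 55% of replicates also reaching it, limit read from the data; inconclusive means meets just one of the two conditions; inactive means meets neither condition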
NIH3T3 tox = kills mouse NIH/3T3 fibroblasts; shares compounds with T cruzi growth-1; NIH/3T3 viability, CellTiter-Glo ATP luminescence, 90 h; cytotoxicity (signal decrease), % at 8.35 µM; 14% of 5,600 active; AID 651742;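 active means mean signal decrease across replicates above about 35% based on untreated-well scatter, with enough replicates individually passing, limit read from the data; inconclusive means no rule stated though some were filed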
3T3 cytotox 2 = cytotoxicity in mouse NIH/3T3 fibroblasts. shares compounds with T cruzi growth-1. NIH/3T3 viability, CellTiter-Glo ATP luminescence, 90 h. inhibition, % at 24.9 µM. 56% of 5,600 active. AID 651744;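 active means mean loss of cell viability signal at or above a set limit, and enough replicates individually reaching it; inconclusive means meets only the mean limit or only the replicate share; inactive means meets neither condition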
Each line names hits and unclear results; the compound was inactive in the other large screens (follow-up assays come after a bar, where shown); ! = not confirmed by another sample.

CCCN(C)C[C@H]1OCCCC[C@@H](C)Oc2ccc(NC(=O)c3ccncc3)cc2C(=O)N([C@H](C)CO)C[C@@H]1C	none
CN(C)C(=O)C[C@@H]1C[C@@H]2c3cc(NC(=O)Nc4ccccc4F)ccc3O[C@@H]2[C@H](CO)O1	none
COc1cccc(S(=O)(=O)N(C)C[C@@H]2Oc3ncc(-c4cc5ccccc5o4)cc3C(=O)N([C@H](C)CO)C[C@@H]2C)c1	T cruzi growth-1 109 | T cruzi growth-2 104 | T cruzi growth-3 inactive | NIH3T3 tox 39 | 3T3 cytotox 2 inactive
C[C@H](CO)N1C[C@H](C)[C@H](CN(C)Cc2ccc(C(=O)Nc3ccccc3N)cc2)Oc2c(NC(=O)C3CC3)cccc2C1=O	T cruzi growth-1 98 | T cruzi growth-2 106 | T cruzi growth-3 inactive | NIH3T3 tox inactive | 3T3 cytotox 2 43
C[C@H](CO)N1C[C@H](C)[C@H](CN(C)CC2CC2)OCCCC[C@H](C)Oc2ccc(NC(=O)Nc3cccc4ccccc34)cc2C1=O	none
O=C(O)C[C@H]1CC[C@H](NC(=O)Nc2ccccc2)[C@H](CO)O1	none (no result: C diff HTS)
COc1ccc(NC(=O)N(C)C[C@@H]2OCCCC[C@@H](C)Oc3ccc(NC(=O)Cc4ccccc4)cc3C(=O)N([C@@H](C)CO)C[C@@H]2C)cc1	none
C[C@@H]1CN([C@H](C)CO)C(=O)c2cccc(NS(=O)(=O)c3ccccc3)c2O[C@@H]1CN(C)CC1CCCCC1	none
C[C@H](CO)N1C[C@H](C)[C@@H](CN(C)C(=O)C2CC2)Oc2ncc(C#Cc3cccc(F)c3)cc2C1=O	none
COc1ccc(NC(=O)Nc2ccc3c(c2)C(=O)N([C@H](C)CO)C[C@H](C)[C@H](CN(C)Cc2ccc(C(F)(F)F)cc2)OCCCC[C@@H](C)O3)cc1	none
CC(C)CC#Cc1ccc2c(c1)O[C@@H](CN(C)S(=O)(=O)c1cccc(F)c1)[C@H](C)CN([C@H](C)CO)S2(=O)=O	T cruzi growth-1 121 | T cruzi growth-2 103 | T cruzi growth-3 inactive | NIH3T3 tox 45 | 3T3 cytotox 2 106
CCc1cnc(N2[C@H](CO)[C@@H](c3ccc(C4=CCCCC4)cc3)[C@@H]2C#N)s1	none
C[C@H]1CN([C@@H](C)CO)C(=O)c2cccc(NC(=O)Nc3ccc(C(F)(F)F)cc3)c2O[C@H]1CN(C)Cc1ccc(C(F)(F)F)cc1	none
C[C@@H]1CN([C@H](C)CO)C(=O)Cc2cc(NC(=O)c3ccncc3)ccc2O[C@H]1CN(C)S(=O)(=O)c1cn(C)cn1	none
COc1cccc(-c2ccc([C@H]3[C@@H](CO)N4C(=O)CN(C(=O)CN5CCOCC5)C[C@@H]34)cc2)c1	none (no result: T cruzi growth-1)
O=C(Nc1ccccc1)N1CCCCN2[C@H](CO)[C@H](c3ccc(C#Cc4cccnc4)cc3)[C@H]2C1	none
C[C@H]1CN([C@@H](C)CO)S(=O)(=O)c2ccc(C#CC3CC3)cc2O[C@@H]1CN(C)Cc1ccccn1	T cruzi growth-1 109 | T cruzi growth-2 inactive | T cruzi growth-3 inactive | NIH3T3 tox inactive | 3T3 cytotox 2 80
C[C@@H]1CCCCO[C@@H](CN(C)S(=O)(=O)c2cccs2)[C@H](C)CN([C@@H](C)CO)C(=O)c2cc(NC(=O)Nc3ccc4c(c3)OCO4)ccc2O1	none
COc1cccc(-c2ccc3c(c2)[C@H]2[C@H](CCN2C(=O)CN2CCOCC2)[C@@H](CO)N3)c1	T cruzi growth-1 inconclusive | T cruzi growth-2 inactive | T cruzi growth-3 inactive | NIH3T3 tox inactive | 3T3 cytotox 2 inactive
CC(C)NC(=O)Nc1ccc2c(c1)C(=O)N([C@@H](C)CO)C[C@@H](C)[C@@H](CN(C)S(=O)(=O)c1cccs1)OCCCC[C@H](C)O2	none (no result: Pf Dd2 growth, T cruzi growth-1)
N#C[C@@H]1[C@H](c2ccc(C#Cc3cccc(F)c3)cc2)[C@@H](CO)N1C(=O)C1CC1	T cruzi growth-1 inconclusive | T cruzi growth-2 101 | T cruzi growth-3 inactive | NIH3T3 tox inactive | 3T3 cytotox 2 71
C[C@@H]1CN([C@@H](C)CO)S(=O)(=O)c2ccc(C#CC3CCCCC3)cc2O[C@@H]1CN(C)Cc1cccnc1	T cruzi growth-1 102! | T cruzi growth-2 113 | T cruzi growth-3 inactive | NIH3T3 tox 51 | 3T3 cytotox 2 105
C[C@@H]1CCCCO[C@H](CN(C)S(=O)(=O)c2ccc(F)cc2)[C@@H](C)CN([C@H](C)CO)C(=O)c2cc(NC(=O)Nc3ccc(F)cc3)ccc2O1	none
C/C=C/c1cnc2c(c1)C(=O)N([C@H](C)CO)C[C@@H](C)[C@H](CN(C)C(=O)Nc1ccccc1F)O2	none
C[C@H]1CN([C@@H](C)CO)S(=O)(=O)c2ccc(-c3ccccc3)cc2O[C@@H]1CN(C)Cc1ccccn1	none
COc1ccc(S(=O)(=O)Nc2ccc3c(c2)C(=O)N([C@@H](C)CO)C[C@H](C)[C@H](CN(C)C(=O)NC(C)C)O3)cc1	T cruzi growth-1 109 | T cruzi growth-2 inactive | T cruzi growth-3 inactive | NIH3T3 tox inactive | 3T3 cytotox 2 inactive
CC(C)C#Cc1ccc2c(c1)O[C@H](CN(C)Cc1cncnc1)[C@H](C)CN([C@H](C)CO)S2(=O)=O	none
CO[C@H](CN(C)S(=O)(=O)c1cn(C)cn1)[C@@H](C)CN(C(=O)Nc1ccc(C(F)(F)F)cc1)[C@H](C)CO	none (no result: C diff HTS)
CCCC#Cc1ccc2c(c1)O[C@@H](CN(C)C(=O)Nc1ccc(OC)cc1)[C@H](C)CN([C@@H](C)CO)S2(=O)=O	none
CCCNC(=O)C[C@H]1C[C@H]2c3cc(NC(=O)CN(C)C)ccc3O[C@H]2[C@@H](CO)O1	T cruzi growth-1 101 | T cruzi growth-2 inactive | T cruzi growth-3 inactive | NIH3T3 tox inactive | 3T3 cytotox 2 inactive
C[C@H](CO)N1C[C@H](C)[C@@H](CN(C)C(=O)Cc2ccncc2)Oc2cc(C#CC3CCCC3)ccc2S1(=O)=O	Pf Dd2 growth -85, T cruzi growth-1 122 | T cruzi growth-2 108 | T cruzi growth-3 inactive | NIH3T3 tox inactive | 3T3 cytotox 2 inconclusive
CN(C)C(=O)c1ccc(-c2ccc3c(c2)[C@H]2[C@H](CCN2Cc2cncnc2)[C@H](CO)N3)cc1	none
C[C@@H]1CN([C@@H](C)CO)S(=O)(=O)c2ccc(C3=CCCCC3)cc2O[C@H]1CN(C)C(=O)c1ccc(F)cc1	T cruzi growth-1 inconclusive | T cruzi growth-2 102.1 | T cruzi growth-3 inactive | NIH3T3 tox 53.9 | 3T3 cytotox 2 25.7
C[C@@H]1CN([C@H](C)CO)S(=O)(=O)c2ccc(C3=CCCCC3)cc2O[C@@H]1CN(C)S(=O)(=O)c1ccc(F)cc1	T cruzi growth-1 119.3 | T cruzi growth-2 101.1 | T cruzi growth-3 106.8 | NIH3T3 tox inactive | 3T3 cytotox 2 61.2
C[C@H](CO)N1C[C@H](C)[C@H](CN(C)C(=O)CCC(F)(F)F)OCCCC[C@H](C)Oc2ccc(NS(=O)(=O)c3cccs3)cc2C1=O	none
O=C(Cc1ccccn1)N[C@H]1CC[C@@H](CCNS(=O)(=O)c2cccc(F)c2)O[C@@H]1CO	T cruzi growth-1 101 (no result: C diff HTS) | T cruzi growth-2 inactive | T cruzi growth-3 inactive | NIH3T3 tox inactive | 3T3 cytotox 2 inactive
O=C(C[C@@H]1CC[C@H]2[C@@H](COC[C@H](O)CN2Cc2nccs2)O1)NCc1ccccc1F	none
OC[C@H]1[C@@H](c2ccc(C#CC3CC3)cc2)[C@H]2CN(CCC(F)(F)F)CCCCN21	none
C[C@H](CO)N1C[C@H](C)[C@@H](CN(C)C(=O)c2ccc3c(c2)OCO3)Oc2cc(-c3cncnc3)ccc2S1(=O)=O	none
